Among the data in PubChem BioAssay (NCI) are growth inhibition values, retold here.

The panel holds about 79,000 compounds, 15% with a hit somewhere; the sample as a whole holds those more often. Active and inactive are the calls of the source. Rule as the data show it: active = growth inhibition above about 70%; inactive = the rest.

One test in a line: NCI Yeast Anticancer Drug Screen. Data for the sgs1 mgt1 strain (AID 161).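 Also: 0% = growth of cultures given vehicle only.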 The following applies: S. cerevisiae sgs1 mgt1 strain, at 50.0 µM, stronger effect = higher value. A digest of the protocol:
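Read-out: growth inhibition vs vehicle controls. Cells: mutant yeast strain deficient in DNA damage repair.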
Consider `CC(C)C(=O)OC1(Cc2cccc[n+]2C)CCCCC1`, for which the growth inhibition is 22.6% (inactive).

In the case of `CCCCCCn1ncc(=O)[nH]c1=O`, the growth inhibition was 2.75% (inactive).

On to `Cc1ccc(O)c(C)n1`, for which the growth inhibition was 0.15% (inactive).

Take `N#C/C(=C\C1CCCC([N+](=O)[O-])C1)C1CCC([N+](=O)[O-])CC1` (stereo not given): the growth inhibition was -7.15% (inactive).

Take `CC(=O)c1cccc2c(C(C)=O)cccc12`: the growth inhibition was 14.8% (inactive).

`CN1C(=O)CC(c2ccc(Cl)cc2)C1=O` (stereo not given): the growth inhibition was -0.65% (inactive).

As to `C=CCNC(=S)N(Cc1ccccc1)Cc1ccccc1`, the growth inhibition is 91.9% (active).

For `CC(C)(C)NCC(O)c1ccc(O)c(CO)n1` (stereo not given), the growth inhibition was -19.4% (inactive).

Turning to `O=S1(=O)C2C=CCC1C(Cl)CC2` (stereo not given), the growth inhibition was 36% (inactive).

For `O=C1c2ccccc2-c2nc(/C=C/c3ccccc3)cc3c2c1nc1ccccc13`, the growth inhibition is 8.6% (inactive).

A further test can be described thus: NCI Yeast Anticancer Drug Screen. Data for the cln2 rad14 strain (AID 165).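 Also: 0% = growth equal to vehicle treated cultures.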 The following applies: S. cerevisiae cln2 rad14 strain, at 50.0 µM, stronger effect = higher value. The method, boiled down:
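Test compounds were added to cln2 rad14 yeast cultures; inhibition of growth was then determined by comparison with vehicle treatment.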
Consider `COc1cccc(NC(=O)CC(=O)NN2C(=O)/C(=C/c3ccc(N(CCC#N)CCC#N)cc3)N=C2c2cc([N+](=O)[O-])ccc2Cl)c1`, for which the growth inhibition is -6.7% (inactive).

As to `CC(C)(C)[Si](C)(C)OCCc1ccccc1C1CC2(S(=O)(=O)c3ccccc3)ON1CC2S(=O)(=O)c1ccccc1` (stereo not given), the growth inhibition is -12.6% (inactive).

For the molecule `Nc1ccc(N2N=C(N3CCCC3)CC2=O)cc1`, the growth inhibition was 1.2% (inactive).

On to `OCc1ccc2ccccc2n1`, for which the growth inhibition is -1.55% (inactive).

For the molecule `COc1ccc(CCNC(=S)N/C=C(\C#N)S(=O)(=O)c2ccc(C)cc2)cc1OC`, the growth inhibition is 3.45% (inactive).

As for `O=C(/C=C\c1ccc(Cl)cc1)OCCCCOC(=O)/C=C/c1ccc(Cl)cc1`, the growth inhibition is 9.5% (inactive).

Take `Oc1ccccc1/C=N/Nc1nc(N/N=C/c2ccccc2O)nc(N/N=C/c2ccccc2O)n1`: the growth inhibition is 16.9% (inactive).

`CC(C)CCCC(C)C1CCC2C3CC=C4CC(OC5CCC6(C)C(=CCC7C6CCC6(C)C(C(C)CCCC(C)C)CCC76)C5)CCC4(C)C3CCC12C` (stereo not given): the growth inhibition is -10.7% (inactive).

On to `COc1ccc(N2C(=O)[C@@H]3[C@H](C2=O)c2[nH]c4ccccc4c2C2CCC(C(C)(C)C)C[C@@H]23)cc1` (stereo not given in full), for which the growth inhibition is 31.4% (inactive).

As to `C=CCC1(C(C)C(O)c2cc(OC)c(OC)c(OC)c2)CC(O)C=CC12OCCO2` (stereo not given), the growth inhibition is 14.9% (inactive).

Regarding `CCOc1ccc(N2C(=O)C(=O)C(C#N)(c3nc4ccccc4o3)C(=O)C2=O)cc1`, the growth inhibition was 6% (inactive).

Regarding `CC(=O)c1ccc(N2CCCCC2)cc1`, the growth inhibition is -3.1% (inactive).

With `CCOC(=O)c1ccc(Nc2cnc3ccc(C(F)(F)F)cc3n2)cc1`, the growth inhibition was 14.9% (inactive).

In the case of `Cc1ccc(C(=O)C(c2nc3n(c2O)/C(=N/C(=O)Nc2ccc(Cl)cc2)N=N3)c2nc3n(c2O)/C(=N/C(=O)Nc2ccc(Cl)cc2)N=N3)cc1`, the growth inhibition was -39% (inactive).

Take `CCCCS(=O)(=O)CCC(N)C(=O)O` (stereo not given): the growth inhibition is -36.2% (inactive).

As to `Clc1ccc(C2N3CCCCC3[C@@H]3c4[nH]c5ccccc5c4CCN23)cc1` (stereo not given in full), the growth inhibition is -4.65% (inactive).

Take `O=C1NC(=O)C(c2ccc(Cl)c(Cl)c2)N1` (stereo not given): the growth inhibition was -13.7% (inactive).

Consider `CCCC(C)C(=O)OCCOC` (stereo not given), for which the growth inhibition was -19.1% (inactive).

Consider `Cc1ccc(N=Cc2cc(Cl)cc(Cl)c2OC(=O)c2ccccc2)cc1C`, for which the growth inhibition is 90.2% (active).

In the case of `CN(Cc1ccccc1)C(=O)NC1CCCCC1`, the growth inhibition was -22.8% (inactive).

With `c1ccc2c(-c3ccncc3)c3ccccc3cc2c1`, the growth inhibition was 0.45% (inactive).

For the molecule `C(=N/Nc1ccccc1)/c1ccco1`, the growth inhibition is 13.7% (inactive).

Consider `CCCc1sc(NC(C)=O)nc1-c1ccccc1`, for which the growth inhibition is 29.3% (inactive).

As to `CC(=O)OC1CCC2(C)C(CCC3(C)C2CC=C2C4CC(C)(C)CCC4(C)CCC23C)C1(C)C` (stereo not given), the growth inhibition is -1.6% (inactive).

With `CCOC(=O)C(C)c1nc2cc(C(F)(F)F)ccc2[nH]c1=O` (stereo not given), the growth inhibition is 7.5% (inactive).

In the case of `NC(=O)C(=O)NNC(=O)Nc1ccc(Cl)cc1`, the growth inhibition is -13.3% (inactive).

Consider `CCCCC1OCCOC1C1COCCO1` (stereo not given), for which the growth inhibition is -6% (inactive).

Turning to `CC(=O)Oc1ccc(Nn2c3ccccc3c3ccccc32)c(C)c1`, the growth inhibition was 54.6% (inactive).

As for `CCCCCCCCC(=O)Nc1nc2nc[nH]c2c(=O)[nH]1`, the growth inhibition was -30.1% (inactive).

As to `CCC(CC)C(=O)OCCCCC1CCCO1` (stereo not given), the growth inhibition is -16.6% (inactive).

Turning to `CC(C)C(=O)OC1(Cc2cccc[n+]2C)CCCCC1`, the growth inhibition is 27.4% (inactive).

For the molecule `CCCCCCn1ncc(=O)[nH]c1=O`, the growth inhibition is -40.8% (inactive).

As to `Cc1ccc(O)c(C)n1`, the growth inhibition was 7% (inactive).

On to `N#C/C(=C\C1CCCC([N+](=O)[O-])C1)C1CCC([N+](=O)[O-])CC1` (stereo not given), for which the growth inhibition is -6.5% (inactive).

Regarding `CC(=O)c1cccc2c(C(C)=O)cccc12`, the growth inhibition is -20.1% (inactive).

Consider `CN1C(=O)CC(c2ccc(Cl)cc2)C1=O` (stereo not given), for which the growth inhibition was 2.5% (inactive).

`C=CCNC(=S)N(Cc1ccccc1)Cc1ccccc1`: the growth inhibition is 82.9% (active).

Consider `CC(C)(C)NCC(O)c1ccc(O)c(CO)n1` (stereo not given), for which the growth inhibition is 9.05% (inactive).

With `O=S1(=O)C2C=CCC1C(Cl)CC2` (stereo not given), the growth inhibition is -24.4% (inactive).

Turning to `O=C1c2ccccc2-c2nc(/C=C/c3ccccc3)cc3c2c1nc1ccccc13`, the growth inhibition is 7% (inactive).
